Measurements reported in PubChem BioAssay.
Active and inactive are the calls of the source.

How the values were obtained:
[1] = tested on: Plasmodium falciparum Sir2 (PF13_0152, Sir2A); assay: Plasmodium falciparum Sir2A binding compounds – biochemical, small-molecule microarray, 635 nm fluorescence, primary screen (AID 1098); settings: fluorescence 635 nm, higher = more signal;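 further: score merges spot fluorescence intensity with its signal-to-noise ratio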
[2] = probe aDKK1 binding to arrayed compounds – biochemical, biotinylated probe, 635/667 nm fluorescence, primary screen (AID 1099); settings: small-molecule microarray, higher = more signal;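 further: score merges 667nm spot fluorescence with signal to noise across triplicate slides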
[3] = probe aCHRDL2 binding to arrayed compounds – biochemical, biotinylated probe, 635/667 nm fluorescence, primary screen (AID 1100); settings: small-molecule microarray, higher = more signal
[4] = change in splice reporter luminescence, either direction, cell-based, HEK293, spliceosome inhibition project, primary screen (AID 1101); settings: HEK293 splicing luciferase reporter, 24 h, higher = more signal, called active from +8 up or from −8 down;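 further: HEK293 cells carrying a splicing-competent luciferase reporter gene; test concentration not given here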
[5] = molecular target: Fibroblast growth factor 10 (Homo sapiens) (UniProt O15520); assay: compounds binding fibroblast growth factor 10 – biochemical, small-molecule microarray, 635 nm fluorescence, primary screen (AID 1102); settings: FGF10 binding, fluorescence 635 nm, higher = more signal
Sequence of Fibroblast growth factor 10 (Homo sapiens) (O15520 whole entry, looked up): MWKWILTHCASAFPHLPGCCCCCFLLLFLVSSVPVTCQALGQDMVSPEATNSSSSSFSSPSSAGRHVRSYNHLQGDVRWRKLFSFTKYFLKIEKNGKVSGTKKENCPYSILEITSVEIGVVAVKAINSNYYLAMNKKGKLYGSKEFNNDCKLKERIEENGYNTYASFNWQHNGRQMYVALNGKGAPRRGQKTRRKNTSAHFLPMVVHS

[6] = tested on: glycogen synthase kinase-3 (GSK3A per assay name; protocol says GSK3B); assay: compounds binding glycogen synthase kinase-3 – biochemical, small-molecule microarray, 635 nm fluorescence, GSK3A, primary screen (AID 1103); settings: fluorescence 635 nm, higher = more signal; further: the record names both GSK3A and GSK3B
[7] = molecular target: Epidermal growth factor receptor (Homo sapiens) (UniProt P00533); assay: compounds binding epidermal growth factor receptor – biochemical, small-molecule microarray, 635 nm fluorescence, primary screen (AID 1104); settings: EGFR binding, higher = more signal;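 further: score merges 667 nm emission intensity with spot signal to noise over triplicate slides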
Sequence of Epidermal growth factor receptor (Homo sapiens) (P00533 whole entry, looked up): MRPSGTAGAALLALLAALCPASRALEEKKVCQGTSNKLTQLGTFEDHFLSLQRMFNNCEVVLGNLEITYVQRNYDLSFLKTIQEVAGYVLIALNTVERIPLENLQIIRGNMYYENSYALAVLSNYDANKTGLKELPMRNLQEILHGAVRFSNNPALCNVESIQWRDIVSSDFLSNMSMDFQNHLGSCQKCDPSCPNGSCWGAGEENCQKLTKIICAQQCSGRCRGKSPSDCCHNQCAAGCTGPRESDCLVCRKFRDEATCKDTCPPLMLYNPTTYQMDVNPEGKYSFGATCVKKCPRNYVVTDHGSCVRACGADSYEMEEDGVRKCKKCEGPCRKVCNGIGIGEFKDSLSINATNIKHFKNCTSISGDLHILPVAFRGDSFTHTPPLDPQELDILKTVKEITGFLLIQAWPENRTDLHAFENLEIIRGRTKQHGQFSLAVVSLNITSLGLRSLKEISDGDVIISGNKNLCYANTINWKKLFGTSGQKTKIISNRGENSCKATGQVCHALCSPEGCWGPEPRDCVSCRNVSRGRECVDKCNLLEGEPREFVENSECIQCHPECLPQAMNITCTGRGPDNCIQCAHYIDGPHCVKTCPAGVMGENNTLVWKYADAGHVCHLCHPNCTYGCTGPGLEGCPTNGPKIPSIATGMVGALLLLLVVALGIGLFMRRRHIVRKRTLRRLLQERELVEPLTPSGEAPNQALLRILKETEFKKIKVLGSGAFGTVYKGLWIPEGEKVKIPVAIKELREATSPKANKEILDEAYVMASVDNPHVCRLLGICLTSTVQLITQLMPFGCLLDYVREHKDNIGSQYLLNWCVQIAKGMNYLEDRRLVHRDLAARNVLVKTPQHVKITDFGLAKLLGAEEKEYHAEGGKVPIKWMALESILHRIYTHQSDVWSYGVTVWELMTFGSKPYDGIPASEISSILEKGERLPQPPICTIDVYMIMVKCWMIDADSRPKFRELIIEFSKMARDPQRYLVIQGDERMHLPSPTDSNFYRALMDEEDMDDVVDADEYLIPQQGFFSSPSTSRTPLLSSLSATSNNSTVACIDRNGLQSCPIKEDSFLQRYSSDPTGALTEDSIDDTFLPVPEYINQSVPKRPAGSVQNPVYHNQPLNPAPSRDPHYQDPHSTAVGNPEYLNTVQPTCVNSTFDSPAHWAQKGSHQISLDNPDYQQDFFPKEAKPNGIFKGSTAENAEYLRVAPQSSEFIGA

[8] = molecular target: Follistatin-related protein 3 (Homo sapiens) (UniProt O95633); assay: compounds binding follistatin-related protein 3 – biochemical, small-molecule microarray, 635 nm fluorescence, primary screen (AID 1105); settings: FSTL3 binding, higher = more signal;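 further: score merges emission near 667 nm and signal to noise per printed spot across three slides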
Sequence of Follistatin-related protein 3 (Homo sapiens) (O95633 whole entry, looked up): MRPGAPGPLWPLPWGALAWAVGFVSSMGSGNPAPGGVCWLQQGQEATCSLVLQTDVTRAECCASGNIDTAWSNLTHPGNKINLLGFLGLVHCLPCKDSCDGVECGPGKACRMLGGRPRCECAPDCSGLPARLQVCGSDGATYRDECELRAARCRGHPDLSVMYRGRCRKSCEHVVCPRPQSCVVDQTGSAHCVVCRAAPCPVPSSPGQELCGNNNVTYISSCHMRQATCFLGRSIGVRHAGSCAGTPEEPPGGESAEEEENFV

[9] = molecular target: Dickkopf-related protein 1 (Homo sapiens) (UniProt O94907); assay: small molecules binding DKK1 protein – biochemical, small-molecule microarray, 635 nm fluorescence scan, primary screen (AID 1106); settings: higher = more signal;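 further: score merges emission near 667 nm with signal to noise over three replicate slides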
Sequence of Dickkopf-related protein 1 (Homo sapiens) (O94907 whole entry, looked up): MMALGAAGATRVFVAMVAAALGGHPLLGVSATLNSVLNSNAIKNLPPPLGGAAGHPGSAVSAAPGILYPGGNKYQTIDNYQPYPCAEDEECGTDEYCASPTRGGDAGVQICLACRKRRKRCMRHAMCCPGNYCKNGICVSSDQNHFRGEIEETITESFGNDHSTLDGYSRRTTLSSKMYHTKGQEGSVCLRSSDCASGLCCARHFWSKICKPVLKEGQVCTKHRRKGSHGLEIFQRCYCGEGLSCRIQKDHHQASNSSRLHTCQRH

[10] = tested on: Inhibin beta A chain (activin A); assay: small molecules binding activin A – biochemical, small-molecule microarray, 635 nm fluorescence scan, primary screen (AID 1107); settings: INHBA, higher = more signal;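 further: mouse activin A protein probed at 4.33 µg/mL on printed slides; score merges bound-protein fluorescence near 667 nm with spot signal-to-noise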
[11] = tested on: Human papillomavirus type 1a protein E7 (residues 44-93); assay: small molecules binding HPV E7 44-93 – biochemical, small-molecule microarray, residues 44-93, 635 nm fluorescence, primary screen (AID 1108); settings: fluorescence 635 nm, higher = more signal;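 further: E7 fragment applied at 1 µg/mL in TBST for 1 h at 4 C; score combines spot fluorescence with its signal to noise ratio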
[12] = hepatitis C replication reporter changes, two-sided – Huh7 cells, luciferase reporter, HCV replication inhibitor project, primary screen (AID 1109); settings: Huh7 HCV replicon luciferase reporter, 48 h; higher = more signal;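 further: huh7 hepatoma cells harbouring a luciferase neomycin HCV replicon reporter; luciferase luminescence as measure of HCV replicon replication; test concentration not given here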
[13] = molecular target: Left-right determination factor 2 (Homo sapiens) (UniProt O00292); assay: small molecules binding LEFTY2 protein – biochemical, small-molecule microarray, 635 nm fluorescence scan, primary screen (AID 1110); settings: higher = more signal
Sequence of Left-right determination factor 2 (Homo sapiens) (O00292 whole entry, looked up): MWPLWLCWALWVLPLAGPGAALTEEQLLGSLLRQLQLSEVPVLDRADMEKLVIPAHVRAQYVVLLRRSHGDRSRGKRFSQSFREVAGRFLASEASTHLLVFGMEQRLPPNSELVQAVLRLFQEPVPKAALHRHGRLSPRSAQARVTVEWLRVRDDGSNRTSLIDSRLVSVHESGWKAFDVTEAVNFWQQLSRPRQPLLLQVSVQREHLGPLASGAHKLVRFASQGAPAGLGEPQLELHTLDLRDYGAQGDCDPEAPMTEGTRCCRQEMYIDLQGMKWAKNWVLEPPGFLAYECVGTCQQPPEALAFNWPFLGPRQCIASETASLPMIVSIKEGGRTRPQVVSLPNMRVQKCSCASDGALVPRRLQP

[14] = molecular target: Calmodulin-1 (Homo sapiens) (UniProt P0DP23); assay: small molecules binding calmodulin-1 with EGTA – biochemical, small-molecule microarray, Cy5-labelled CALM1, profiling panel (AID 1111); settings: Cy5-CALM1 binding fluorescence, higher = more signal;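 further: labelled calmodulin applied in Tris saline Tween buffer holding calcium plus EGTA and DTT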
[15] = molecular target: Calmodulin-1 (Homo sapiens) (UniProt P0DP23); assay: small molecules binding Ca-loaded calmodulin-1 – biochemical, small-molecule microarray, Cy5-labelled CALM1, plus calcium, artefact control for SMM control-protein annotation, profiling panel (AID 1112); settings: Cy5-CALM1 binding fluorescence, higher = more signal;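 further: score merges spot fluorescence with signal to noise from triplicate slides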
[16] = probe aWnt5a binding to arrayed compounds – biochemical, biotinylated probe, 635/667 nm fluorescence, primary screen (AID 1113); settings: small-molecule microarray, higher = more signal;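 further: score merges 667 nm fluorescence intensity with signal-to-noise per printed feature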
[17] = probe aShh binding to arrayed compounds – biochemical, biotinylated probe, 635/667 nm fluorescence, primary screen (AID 1114); settings: small-molecule microarray, higher = more signal;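 further: probe is biotin-labelled aShh protein from a stem cell growth factor screen; measures binding of labelled protein to compounds printed on the slide; score merges feature fluorescence at 667 nm with signal-to-noise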
[18] = probe aNog binding to arrayed compounds – biochemical, biotinylated probe, 635/667 nm fluorescence, primary screen (AID 1115); settings: small-molecule microarray, higher = more signal;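 further: probe is biotinylated aNog protein used at 0.15 µg/mL for 1 h at 4 C; z-score combines 667 nm fluorescence of each spot with its signal to noise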
[19] = molecular target: Torsin-1A-interacting protein 1 (Homo sapiens) (UniProt Q5JTV8); assay: compound microarray binding of lysate hLAP1 – cell lysate, small-molecule microarray, COS7 lysate, 635/667 nm fluorescence, primary screen (AID 1116); settings: 635 nm fluorescence, higher = more signal
Sequence of Torsin-1A-interacting protein 1 (Homo sapiens) (Q5JTV8 whole entry, looked up): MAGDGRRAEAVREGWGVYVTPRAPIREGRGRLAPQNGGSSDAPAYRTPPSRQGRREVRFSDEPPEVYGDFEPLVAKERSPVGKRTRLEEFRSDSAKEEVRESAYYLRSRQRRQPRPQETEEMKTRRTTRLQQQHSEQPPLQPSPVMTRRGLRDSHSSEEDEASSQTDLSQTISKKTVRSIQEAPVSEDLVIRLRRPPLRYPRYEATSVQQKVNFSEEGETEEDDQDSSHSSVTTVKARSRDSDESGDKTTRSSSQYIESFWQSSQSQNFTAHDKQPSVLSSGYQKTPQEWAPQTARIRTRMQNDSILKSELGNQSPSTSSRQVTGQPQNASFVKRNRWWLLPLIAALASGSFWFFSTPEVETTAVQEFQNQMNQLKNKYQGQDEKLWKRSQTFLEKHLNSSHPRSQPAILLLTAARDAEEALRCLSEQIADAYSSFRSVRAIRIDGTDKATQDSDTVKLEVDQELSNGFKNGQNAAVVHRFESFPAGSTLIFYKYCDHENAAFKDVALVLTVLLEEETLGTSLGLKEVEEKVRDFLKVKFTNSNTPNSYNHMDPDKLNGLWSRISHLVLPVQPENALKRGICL

[20] = molecular target: Alpha-bungarotoxin (Bungarus multicinctus) (UniProt P60615); assay: compounds binding labelled alpha-BTX control protein – biochemical, small-molecule microarray, Alexa647 label, 635/667 nm fluorescence, artefact control for SMM control protein annotation, profiling panel (AID 1117); settings: alpha-BTX-A647 binding fluorescence, higher = more signal
Sequence of Alpha-bungarotoxin (Bungarus multicinctus) (P60615 whole entry, looked up): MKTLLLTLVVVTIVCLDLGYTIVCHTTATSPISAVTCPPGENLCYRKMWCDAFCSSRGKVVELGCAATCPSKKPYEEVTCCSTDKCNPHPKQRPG

Compound	composite z-score [1]	composite z-score [2]	composite z-score [3]	z-score [4]	composite z-score [5]	composite z-score [6]	composite z-score [7]	composite z-score [8]	composite z-score [9]	composite z-score [10]	composite z-score [11]	z-score [12]	composite z-score [13]	composite z-score [14]	composite z-score [15]	composite z-score [16]	composite z-score [17]	composite z-score [18]	composite z-score [19]	composite z-score [20]
CCOC(=O)C[C@H]1[C@H](OC(=O)c2ccc(-c3ccccc3)cc2)[C@@H](NC(=O)c2ccc3ccccc3c2)c2cc(OCCCO)ccc2N1C(=O)c1ccc2ccccc2n1	0.33	-0.0069	0.221	-0.634 (inactive)	0.577	0.439	0.098	0.458	0.426	0.31	1.18	-1.07	0.249	1.31	0.593	-0.0445	-0.112	-0.324	0.639	0.0804
C=CCC(OC(C)=O)[C@@H]1[C@@H](N(Cc2cc3ccccc3o2)C(=O)c2ccc(C)cc2)c2cc(OCCCO)ccc2N1C(=O)Cc1ccc2ccccc2c1 (stereo not given in full)	-0.45	0.258	0.43	-0.793 (inactive)	-0.204	-0.822	-0.0197	-0.32	0.182	1.2	-0.494	-0.185	0.081	-0.0956	-0.147	0.103	-0.13	-0.322	0.102	-0.319
CC(C)(C)OC(=O)CC[C@@]1(C(=O)O)N=C(c2ccc(OCCCO)cc2)O[C@@H]1c1ccccc1CN=[N+]=[N-]	1.16	1	0.602	-0.326 (inactive)	0.0038	0.396	-0.207	-0.43	-0.689	1.08	1.31	-2.21	-0.677	1.33	1.09	0.145	0.218	-0.1	1.24	2.78
CC(C)(C)OC(=O)CC[C@]1(C(=O)N2CCOCC2)N=C(c2ccc(OCCCO)cc2)O[C@H]1c1ccccc1	1.65	0.126	0.417	0.12 (inactive)	1.05	0.488	-0.433	0.0033	-0.158	0.456	0.79	-0.304	-0.356	0.0137	-0.031	-0.0459	-0.27	-0.375	1.07	0.109
CN(C)CCCNC(=O)[C@@H]1c2ccccc2C(=O)N(Cc2ccc(OC(F)(F)F)cc2)[C@H]1c1ccc(CO)cc1	1.33	-0.115	0.56	0.0681 (inactive)	0.0228	0.887	-0.617	0.351	0.0558	0.561	1.35	-2.08	-0.0765	-0.226	-0.919	0.0003	0.0278	-0.309	0.724	0.243
COC(=O)[C@@]1(Cc2ccccc2)[C@H]2c3cc(C(=O)N4CCCC4)[nH]c3C[C@H]2CN1C(=O)c1ccccc1	1.1	0.865	0.91	-0.0516 (inactive)	-0.486	0.0863	-0.478	-0.444	-0.988	0.916	-1.89	-0.151	-0.632	0.677	0.705	0.0913	-0.243	1.1	1.96	-0.243
CN(C)CCCCNC(=O)[C@H]1C[C@H]2C(=O)N3CCC[C@H]3C(=O)N2[C@H]1c1ccc(O)cc1	0.0292	-1.21	-0.65	-2.27 (inactive)	-1.51	-0.0328	-0.364	0.398	-0.414	-0.984	-1.11	0.939	-0.148	-0.969	-0.949	-0.45	-0.401	0.39	-0.206	-1.01
Cc1ccc(S[C@]2(C(=O)NCCN3CCOCC3)CC(=O)N(Cc3ccccc3C(F)(F)F)[C@@H]2c2ccc(CO)cc2I)cc1	1.3	-0.102	0.93	-1.55 (inactive)	-0.973	-0.728	-0.842	-1.13	-1.15	0.446	0.323	-1.64	-1.49	-0.69	0.116	-0.0792	-0.0866	0.0331	-0.0897	-0.529
NC(=O)N1C(=O)C2C(C1=O)C1C=C(CCCO)C2C(c2cccs2)N1Cc1cc2c(cc1Br)OCO2 (stereo not given)	0.884	-0.198	0.229	0.701 (inactive)	-0.284	-0.0207	-0.495	-0.289	-0.756	0.975	0.183	0.199	-0.451	1.03	0.25	-0.0685	0.147	0.244	0.333	1.23
NC(N)=NCc1cn(CCc2c[nH]c3ccccc23)nn1	0.689	0.0191	-0.865	-0.443 (inactive)	0.479	1.18	0.699	1.12	1.6	0.307	0.712	-1.66	1.23	-0.732	-1	-0.114	0.0141	-0.158	0.615	0.755
C=CCOC(=O)[C@@H]1[C@H]2C(=O)O[C@H](c3ccccc3)[C@H](c3ccccc3)N2[C@H](c2ccc(OCCOC(=O)[C@H]3C[C@H]4C(=O)N[C@@H](CCCCNC(C)=O)C(=O)N4[C@H]3c3cccc(OCCO)c3)cc2)[C@@]12C(=O)Nc1ccc(I)cc12	1.52	0.453	0.182	0.357 (inactive)	0.909	1.32	0.771	1.23	1.45	0.124	0.721	-1.03	0.642	0.277	-0.759	-0.096	0.0725	-0.0317	0.97	1.54
